This is part of a sample that, as a whole, favours compounds with a hit. Of some 79,000 tested, about 15% had one in any assay. A number with no mark means an inactive call. Activity calls are given as the source filed them. Cut-off read from the data, not from the text of the source: active = growth inhibition above about 70%; inactive = the rest.

The nature of the assay: NCI Yeast Anticancer Drug Screen. Data for the mlh1 rad18 strain (AID 175). Conditions: S. cerevisiae mlh1 rad18 strain growth inhibition; at 50.0 µM; stronger effect = higher value. A digest of the protocol: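 Vehicle-treated cultures served as the reference for growth inhibition in a yeast strain carrying DNA damage repair alterations exposed to each compound.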
On to `CCC(=O)OCC(OC(=O)CC)c1ccccc1` (stereo unspecified), for which the growth inhibition is 8.2%.

Consider `CC(=O)NC1CC2c3ccccc3C1([N+](=O)[O-])c1ccccc12` (stereo unspecified), for which the growth inhibition is -3.9%.

Regarding `CCNC1CC(C(C)(C)NCC)CC=C1C` (stereo unspecified), the growth inhibition is -55.2%.

For the molecule `COC(=O)C1=C(C(=O)OC)C(=Nc2ccccc2)c2ccccc2C1=O`, the growth inhibition was 90.6% (active).

`CC(Oc1cc2oc(=O)cc(-c3ccccc3)c2cc1Cl)C(=O)O` (stereo unspecified): the growth inhibition is -7.1%.

`c1cnc2c3ccncc3c3nc(-c4ccncc4)[nH]c3c2c1`: the growth inhibition was -17.2%.

In the case of `COCC(C)OC(=O)c1ccccc1` (stereo unspecified), the growth inhibition is 31.9%.

For `O=C(Nc1ccccc1Cl)c1ccc([N+](=O)[O-])cc1`, the growth inhibition was 24.6%.

Consider `C=CCc1ccc(OC(=O)CC)c(OC)c1`, for which the growth inhibition is -9.95%.

Take `O=Cc1ccccc1Cl`: the growth inhibition is 13.8%.

Consider `Cc1ccc(S(=O)(=O)Nc2ccccc2)cc1`, for which the growth inhibition is 37.3%.

As to `CN1CCCC2[C@@H]3CCC4=C(O)C(=O)CC[C@]4(C)C3CC[C@@]21C` (stereo partly specified), the growth inhibition is 18.4%.

Turning to `CN(C)CCCNc1ncnc2nc[nH]c12`, the growth inhibition is -0.15%.

In the case of `N#C/C(N)=C(\C#N)NC=NCc1ccccc1`, the growth inhibition is -21.1%.

For `c1ccc2c(c1)NC(N1CCCCC1)=Nc1ncncc1-2`, the growth inhibition is 2%.

As to `O=C1C(Cl)N(c2ccc([N+](=O)[O-])cc2)C1c1c[nH]c2ccccc12` (stereo unspecified), the growth inhibition was -31.4%.

`OC1CN(c2ccccc2)CC(O)CN(c2ccccc2)C1` (stereo unspecified): the growth inhibition was 6.2%.

As to `CC(=O)CC(=O)NCCN(C)C`, the growth inhibition was -6.65%.

For `COc1ccc(NC(=O)Nc2ccc(Br)cc2)cc1`, the growth inhibition was -15.2%.

As for `C[C@@H]1CC[C@]2(C(=O)O)CC[C@]3(C)C(=CC[C@@H]4[C@@]5(C)CC[C@H](O)C(C)(C)[C@@H]5CC[C@]43C)[C@@H]2[C@]1(C)O`, the growth inhibition is -65%.

With `OCC1NCCC(O)C1OC1OC(CO)C(O)C(O)C1O` (stereo unspecified), the growth inhibition is -18.6%.

For the molecule `NC(N)=NS(=O)(=O)c1ccc(NC(=O)c2ccc(Cl)c3c(Nc4ccc(S(=O)(=O)N=C(N)N)cc4)c4ccccc4nc23)cc1`, the growth inhibition was 29.1%.

As for `Cc1cccc(C)c1NC(=O)C(=O)/C(=C(\N)c1ccccc1)c1ccccc1`, the growth inhibition was -9.15%.

Regarding `CCCC1CN2CCc3cc(OC)c(OC)cc3C2CC1=O` (stereo unspecified), the growth inhibition was 39.8%.

`CCC[CH2][Sn]([C]#[C][Sn]([CH2]CCC)([CH2]CCC)[CH2]CCC)([CH2]CCC)[CH2]CCC`: the growth inhibition is 99.4% (active).

Take `O=[N+]([O-])c1cc2c(cc1O)[nH]c1cccc([N+](=O)[O-])c12`: the growth inhibition was -22.6%.

For the origin of these results see PubChem BioAssay (NCI).
